About 83,000 compounds went through this panel and 20% of them were active in at least one assay; those are over-represented in the sample as a whole.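 Assay: single dose, 48 h. Readout: percent growth (0 = no net growth; negative = cell death). Active: <10.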 Activity calls are given as the source filed them.
Key:
Test in all cases: NCI-60 one-dose screen, 48 h (100 = growth as untreated, 0 = no growth, -100 = all killed)
Conditions in all cases: 10 µM
T-47D breast = system: T-47D breast
BT-549 breast = system: BT-549 breast
MDA-MB-435 melanoma = system: MDA-MB-435 melanoma
SW-620 colon = system: SW-620 colon
MCF7 breast = system: MCF7 breast
HCT-116 colon = system: HCT-116 colon
HCC-2998 colon = system: HCC-2998 colon
KM12 colon = system: KM12 colon
MDA-MB-468 breast = system: MDA-MB-468 breast

Measured: growth

COc1ccc2nc(Cl)c(-c3cc(-c4ccccc4)nc(=O)[nH]3)cc2c1
inactive: T-47D breast 37.8% | BT-549 breast 38.9% | MDA-MB-435 melanoma 75.9% | SW-620 colon 11.1% | MCF7 breast 10.2% | HCC-2998 colon 84.9% | KM12 colon 18.3% | MDA-MB-468 breast 28.5%
active: HCT-116 colon 9.44%

COc1cc(/C=C/C(=O)c2cc(OC)c(OC)c(OC)c2)ccc1Oc1nc(Nc2ccc(F)cc2)nc(N(C)C)n1
inactive: T-47D breast 25.9%
active: BT-549 breast -89.8% | MDA-MB-435 melanoma -62.4% | SW-620 colon 1.14% | MCF7 breast 2.35% | HCT-116 colon -77.6% | HCC-2998 colon -81.5% | KM12 colon -41.1% | MDA-MB-468 breast -39.6%

O=C(CNc1nc(-c2ccccc2)cs1)Nc1ccc([N+](=O)[O-])cc1
inactive: BT-549 breast 12.3% | MDA-MB-435 melanoma 40.6% | HCT-116 colon 11.7% | KM12 colon 36.7%
active: T-47D breast 2.53% | SW-620 colon 7.63% | MCF7 breast 1.69% | HCC-2998 colon -97.8% | MDA-MB-468 breast -88.2%

O=C(Nc1cc(Cl)cc(Cl)c1)Nc1cc(Cl)cc(Cl)c1
active: T-47D breast -18.9% | BT-549 breast -41.1% | MDA-MB-435 melanoma -47% | SW-620 colon -42.3% | MCF7 breast -21.2% | HCT-116 colon -79.3% | HCC-2998 colon -27.3% | KM12 colon -22.9% | MDA-MB-468 breast -40.1%

O=c1oc2ccc(-c3ccc(F)cc3F)cc2c(=O)n1-c1ccc(F)cc1
inactive: SW-620 colon 10.2%
active: T-47D breast -20.5% | BT-549 breast -25.8% | MDA-MB-435 melanoma 0.996% | MCF7 breast -4.67% | HCT-116 colon 8.96% | HCC-2998 colon 7.52% | KM12 colon -0.662% | MDA-MB-468 breast -29.8%

O=C1N/C(=N\c2nccs2)S/C1=C\c1cccs1
inactive: T-47D breast 22.5% | BT-549 breast 44.2% | MDA-MB-435 melanoma 41.9% | SW-620 colon 30% | MCF7 breast 15.4% | HCT-116 colon 15.5% | HCC-2998 colon 40.8% | KM12 colon 28.1% | MDA-MB-468 breast 10.4%

O=C(CS(=O)(=O)c1oc(-c2ccc(Cl)cc2)nc1S(=O)(=O)c1ccccc1)N1CCCC1
active: T-47D breast -66.9% | BT-549 breast -3.43% | MDA-MB-435 melanoma -41.8% | SW-620 colon -70.1% | MCF7 breast -70.1% | HCT-116 colon 0.106% | MDA-MB-468 breast -90.5%
inactive: HCC-2998 colon 21.8% | KM12 colon 61.7%

O=C1CCC(N2Cc3cc(CC(=O)Nc4ccc(N5CCCCC5)cc4)ccc3C2=O)C(=O)N1 (configuration not stated)
inactive: T-47D breast 14.1% | MDA-MB-435 melanoma 70.5% | SW-620 colon 24% | MCF7 breast 59.7% | HCT-116 colon 102% | HCC-2998 colon 34.7% | KM12 colon 41.1%
active: BT-549 breast -9.03% | MDA-MB-468 breast -16.4%

Cn1cc(/C=N/Nc2ccnc3cc(Cl)ccc23)c2ccccc21
active: T-47D breast -60.9% | BT-549 breast -64.6% | MDA-MB-435 melanoma -83.5% | SW-620 colon -62.8% | MCF7 breast -78.4% | HCT-116 colon -46.5% | HCC-2998 colon -87.8% | KM12 colon -94.3% | MDA-MB-468 breast -83.5%

Cc1ccc(/C(N)=N/c2sc(-c3ccccc3)nc2-c2ccccc2)cc1
inactive: T-47D breast 58.3% | BT-549 breast 88.4% | MDA-MB-435 melanoma 79.6% | SW-620 colon 79.4% | MCF7 breast 55.9% | HCT-116 colon 53.5% | HCC-2998 colon 79.8% | KM12 colon 41.4% | MDA-MB-468 breast 75.6%

O=C(Cc1ccc2c(c1)CN(C1CCC(=O)NC1=O)C2=O)NCc1cccc2ccccc12 (configuration not stated)
active: T-47D breast -4.86% | BT-549 breast -52.8% | MDA-MB-435 melanoma -15.1% | SW-620 colon 5.07% | MCF7 breast 1.22% | HCT-116 colon 9.59% | HCC-2998 colon -48.6% | KM12 colon -7.26% | MDA-MB-468 breast -69.2%

Cc1noc2c(Cc3ccc([N+](=O)[O-])cc3)nn(CC(=O)N/N=C/c3ccc(Br)cc3)c(=O)c12
inactive: T-47D breast 62% | BT-549 breast 94.3% | MDA-MB-435 melanoma 92.3% | SW-620 colon 97.4% | MCF7 breast 68.4% | HCT-116 colon 64.4% | HCC-2998 colon 91.9% | KM12 colon 84.2% | MDA-MB-468 breast 95.3%

Cc1ccn2c(C(=O)c3ccc(Br)cc3)cc(-c3cc(-c4ccc(N(C)C)cc4)c(C#N)c(N)n3)c2c1
active: MDA-MB-468 breast -15%
inactive: T-47D breast 50.5% | BT-549 breast 61.9% | MDA-MB-435 melanoma 65% | SW-620 colon 41.5% | MCF7 breast 46.2% | HCT-116 colon 36.2% | HCC-2998 colon 64.6% | KM12 colon 62.4%

C/C(=C\CC/C=C(\C)CC/C=C(\C)CC[C@@H](O)C(C)(C)O)CC/C=C(\C)CC[C@@H](O)C(C)(C)O
active: T-47D breast 6.38% | BT-549 breast 8.56% | MDA-MB-468 breast 0.844%
inactive: MDA-MB-435 melanoma 39.5% | SW-620 colon 43% | MCF7 breast 13.8% | HCT-116 colon 10% | HCC-2998 colon 31.7% | KM12 colon 25.5%

COC1CC(Cn2cc(COc3ccc4ccc(=O)oc4c3)nn2)C(OCc2ccccc2)C(OCc2ccccc2)C1OCc1ccccc1 (configuration not stated)
inactive: T-47D breast 103% | BT-549 breast 122% | MDA-MB-435 melanoma 103% | SW-620 colon 97.1% | MCF7 breast 84.8% | HCT-116 colon 76.6% | HCC-2998 colon 121% | KM12 colon 109% | MDA-MB-468 breast 93.4%

COc1cc(/C=C/C(=O)c2ccc(S(=O)(=O)NCCNc3nc(Nc4ccc(F)cc4)nc(N(C)C)n3)cc2)cc(OC)c1OC
inactive: T-47D breast 26.2%
active: BT-549 breast -9.95% | MDA-MB-435 melanoma -24.8% | SW-620 colon 1.12% | MCF7 breast -76.1% | HCT-116 colon -69.6% | HCC-2998 colon -99% | KM12 colon -81.1% | MDA-MB-468 breast -50.5%

Cc1ccc(NC(=O)c2ccc(-n3c(=O)[nH]c4ccccc4c3=O)cc2)cc1
inactive: T-47D breast 80.4% | BT-549 breast 24.4% | MDA-MB-435 melanoma 102% | SW-620 colon 113% | MCF7 breast 87.5% | HCT-116 colon 92.4% | HCC-2998 colon 108% | KM12 colon 96.7% | MDA-MB-468 breast 82.2%

NS(=O)(=O)c1ccc(NC(=O)CSc2ccc(-c3ccccc3)nn2)c(Br)c1
inactive: T-47D breast 37.4% | BT-549 breast 46.3% | MDA-MB-435 melanoma 94.4% | SW-620 colon 99.5% | MCF7 breast 79% | HCT-116 colon 48.7% | HCC-2998 colon 77.9% | KM12 colon 85.3% | MDA-MB-468 breast 98%

Cc1ccc(-c2cc(-c3cc4ccccc4nc3Cl)[nH]c(=O)n2)cc1
active: T-47D breast 3.13% | BT-549 breast -76.8% | SW-620 colon -46.3% | MCF7 breast 1.81% | HCT-116 colon -72.8% | HCC-2998 colon -1.29% | KM12 colon -18.6% | MDA-MB-468 breast -7.37%
inactive: MDA-MB-435 melanoma 19.1%

O=C(c1ccc(Cl)cc1)C1[C@H](c2ccccc2Br)[C@@H](c2ccccc2)NC12C(=O)Nc1ccc(Cl)cc12 (some centres not stated)
inactive: T-47D breast 22% | BT-549 breast 75.9%
active: MDA-MB-435 melanoma -35.1% | SW-620 colon 8.7% | MCF7 breast 0.103% | HCT-116 colon 7.63% | HCC-2998 colon -0.337% | KM12 colon 8.12% | MDA-MB-468 breast -40.2%

Cc1ccc(/C=C/C(=O)c2ccc(NC(=O)CSc3nnc(-c4c[nH]c5ccccc45)n3-c3ccccc3)cc2)cc1
active: MCF7 breast 8.55% | HCT-116 colon -40.2%
inactive: T-47D breast 54.2% | BT-549 breast 95.7% | MDA-MB-435 melanoma 72.8% | SW-620 colon 90.1% | HCC-2998 colon 83.8% | KM12 colon 78.7% | MDA-MB-468 breast 85.7%

CN1CCN(c2ccc(C(=O)/C=C/c3ccc(OC(F)F)cc3)cc2)CC1
active: MDA-MB-435 melanoma -37.3% | SW-620 colon -32.8% | MCF7 breast -71.7% | HCT-116 colon -62.5% | HCC-2998 colon -48.9% | KM12 colon 6.74% | MDA-MB-468 breast -60.7%
inactive: T-47D breast 55% | BT-549 breast 19.2%

Nc1nc(Nc2ccccc2)nn1Cc1c(Cl)cccc1Cl
active: MDA-MB-468 breast 5.3%
inactive: T-47D breast 15% | BT-549 breast 23.6% | MDA-MB-435 melanoma 48.4% | SW-620 colon 56.3% | MCF7 breast 16% | HCT-116 colon 22.4% | HCC-2998 colon 15.2% | KM12 colon 13%

C=C1CCC2C3(C)COC(c4cc(F)cc(F)c4)OC3CCC2(C)C1C/C=C1/C(=O)OCC1O (configuration not stated)
active: T-47D breast -50.1% | BT-549 breast -81.1% | MDA-MB-435 melanoma -64.2% | SW-620 colon -61.9% | MCF7 breast -45.8% | HCT-116 colon -69.2% | HCC-2998 colon -79.9% | KM12 colon -77.9% | MDA-MB-468 breast -58.2%

COc1ccc(-c2cc(C(=O)N=Nc3c(O)[nH]c4ccc(Br)cc34)c3ccccc3n2)cc1
inactive: T-47D breast 58.4% | BT-549 breast 96.3% | MDA-MB-435 melanoma 52.7% | HCT-116 colon 16.9% | HCC-2998 colon 23.4% | KM12 colon 23.1% | MDA-MB-468 breast 11.1%
active: SW-620 colon -59.9% | MCF7 breast -6.48%

O=C(Nc1ccc(I)cc1)Nc1nc2ccc([N+](=O)[O-])cc2s1
active: T-47D breast -85.9% | BT-549 breast -99.6% | MDA-MB-435 melanoma -96.1% | SW-620 colon -80.4% | MCF7 breast -93.6% | HCT-116 colon -100% | HCC-2998 colon -95.6% | KM12 colon -93.3% | MDA-MB-468 breast -97.2%

O=C(COc1ccc(NC(=O)Nc2ccc(Cl)cc2)cc1)N=Nc1c(O)[nH]c2ccc([N+](=O)[O-])cc12
active: T-47D breast 7.65% | MCF7 breast -36.4% | HCT-116 colon -37.8% | KM12 colon -46.6% | MDA-MB-468 breast -54.6%
inactive: BT-549 breast 22.2% | MDA-MB-435 melanoma 17% | SW-620 colon 19.9% | HCC-2998 colon 26.3%

O=C(Nc1ccncc1)c1ccc(-n2c(=O)[nH]c3ccccc3c2=O)cc1
inactive: T-47D breast 81.7% | BT-549 breast 92.6% | MDA-MB-435 melanoma 103% | SW-620 colon 101% | MCF7 breast 92.3% | HCT-116 colon 99.1% | HCC-2998 colon 107% | KM12 colon 110% | MDA-MB-468 breast 69.6%
